# Screening data deposited in PubChem by Broad Institute.
# IDE exosite FP = exo-site inhibitors of human IDE, primary screen, biochemical, fluorescence anisotropy, probe displacement; Insulin-degrading enzyme (Homo sapiens), P14735; purified IDE, FL-6b probe fluorescence polarization; active compounds read low; z-score at 20 µM; hit rate 6.3% among 17,000;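 active means z-score of -3 or lower, meaning strong loss of probe binding signal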;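 further: His-tagged human IDE residues 42-1019 made in E. coli with 30 nM FL-6b probe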
# Target sequence (P14735 42-1019 limits assumed): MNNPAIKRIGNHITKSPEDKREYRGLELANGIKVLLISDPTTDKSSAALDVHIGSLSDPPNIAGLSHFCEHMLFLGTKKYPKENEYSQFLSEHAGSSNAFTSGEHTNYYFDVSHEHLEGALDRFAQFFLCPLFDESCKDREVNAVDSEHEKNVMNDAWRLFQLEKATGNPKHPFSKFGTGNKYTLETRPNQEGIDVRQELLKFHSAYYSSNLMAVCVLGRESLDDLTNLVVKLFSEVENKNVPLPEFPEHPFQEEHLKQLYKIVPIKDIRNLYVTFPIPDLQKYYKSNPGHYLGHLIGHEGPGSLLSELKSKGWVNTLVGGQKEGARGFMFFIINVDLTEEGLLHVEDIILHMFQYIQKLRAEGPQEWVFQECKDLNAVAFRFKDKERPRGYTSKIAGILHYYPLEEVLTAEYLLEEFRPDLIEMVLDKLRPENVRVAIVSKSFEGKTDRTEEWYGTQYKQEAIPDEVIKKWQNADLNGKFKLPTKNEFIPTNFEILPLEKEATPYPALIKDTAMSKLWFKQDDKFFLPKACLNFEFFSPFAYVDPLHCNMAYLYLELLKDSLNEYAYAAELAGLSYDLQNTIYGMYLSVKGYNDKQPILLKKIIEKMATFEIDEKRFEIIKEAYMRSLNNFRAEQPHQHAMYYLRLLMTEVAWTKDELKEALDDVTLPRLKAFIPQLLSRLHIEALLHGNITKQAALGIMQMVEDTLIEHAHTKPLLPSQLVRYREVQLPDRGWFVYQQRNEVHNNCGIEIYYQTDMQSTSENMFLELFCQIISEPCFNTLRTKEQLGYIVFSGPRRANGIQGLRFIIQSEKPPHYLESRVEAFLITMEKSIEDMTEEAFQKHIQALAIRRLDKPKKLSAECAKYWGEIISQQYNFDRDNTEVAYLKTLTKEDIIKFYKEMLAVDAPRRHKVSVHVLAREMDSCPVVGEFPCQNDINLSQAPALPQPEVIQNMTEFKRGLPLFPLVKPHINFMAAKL
# An asterisk follows results filed as active. The full list was thinned out, with hits kept by preference.
SMILES,IDE exosite FP
COc1cccc(-c2ccccc2[C@@H]2[C@H](C#N)N(C(=O)Cc3ccccc3)[C@H]2CO)c1,0.948
CC=Cc1ccc2n(c1=O)C[C@H]1[C@H](CO)[C@@H](C(=O)NCc3ccccc3Cl)N(S(C)(=O)=O)[C@@H]21 (mixture of isomers),0.421
C[C@H](CO)N1C[C@H](C)[C@@H](CN(C)Cc2ccc(Cl)c(Cl)c2)Oc2ccc(NC(=O)CCCN(C)C)cc2C1=O,0.469
CCCC#Cc1ccc([C@@H]2[C@@H](CO)N3C(=O)CN(C(=O)c4ccccn4)C[C@H]23)cc1,0.411
O=C(CN1CCOCC1)N1C[C@@H]2N[C@H](C1)C2c1ccc(-c2ccccc2)cc1 (stereo not given in full),1.57
O=C(c1cnccn1)N1CC(=O)N2[C@H](C1)[C@@H](c1ccc(-c3ccc(F)cc3)cc1)[C@@H]2CO,4.35
CO[C@H](CN(C)S(=O)(=O)c1ccc(C)cc1)[C@H](C)CN([C@@H](C)CO)S(=O)(=O)c1cccc(Cl)c1,0.707
Cc1ccccc1-c1ccc([C@@H]2[C@H]3CN(C(=O)c4cccnc4)CCCCN3[C@H]2CO)cc1,-7.33*
C[C@@H]1CN([C@@H](C)CO)C(=O)CCCn2nncc2CO[C@H]1CN(C)S(=O)(=O)c1ccc2c(c1)OCCCO2,-0.848
O=C(NC1CCCCC1)N1CC(=O)N2[C@H](C1)[C@H](c1ccc(-c3cccc(F)c3)cc1)[C@@H]2CO,-6.25*
CN(C)CC(=O)N1[C@@H](C#N)[C@H](c2ccc(C#CC3CCCC3)cc2)[C@@H]1CO,3.57
COc1ccc2c3c([nH]c2c1)[C@@H](CO)N(C(=O)c1cccnc1)CC31CN(Cc2ccccc2)C1,-1.06
CCCC#Cc1ccc([C@H]2[C@H](CO)N3CCCCN(S(C)(=O)=O)C[C@@H]23)cc1,3.43
CC(C)NC(=O)N1CCCCN2[C@H](CO)[C@H](c3ccc(C4=CCCC4)cc3)[C@@H]2C1,2.9
COc1ccccc1C#Cc1ccc([C@H]2[C@@H](C#N)N(C(=O)C3CCCCC3)[C@H]2CO)cc1,-1.64
Cc1cccc(S(=O)(=O)N2CCCCN3[C@H](CO)[C@@H](c4ccc(-c5cccnc5)cc4)[C@H]3C2)c1,5.04
CCCC#Cc1ccc([C@@H]2[C@@H](CO)N3CCCCN(C(=O)NC4CCCC4)C[C@@H]23)cc1,1.26
O=C(N[C@@H]1CC[C@@H](CCn2cc(-c3ccccc3F)nn2)O[C@@H]1CO)c1ccc2c(c1)OCO2,1.59
CCC(=O)N1[C@H](CO)[C@@H](c2ccccc2)[C@@H]1CN(C)C(=O)c1ccccc1F,1.04
COc1ccccc1-c1ccccc1[C@@H]1[C@@H](C#N)N(C(=O)CN(C)C)[C@H]1CO,-0.25
O=C(Nc1ccccc1F)N1C[C@@H]2[C@H](c3ccccc31)[C@H](CO)N2C(=O)Cc1cccnc1,1.74
COCC(=O)NC[C@H]1[C@H](c2ccccc2)[C@H](CO)N1C(C)=O,1.81
COc1ccc(-c2ccc(C3[C@H]4CNC[C@@H]3N4S(=O)(=O)Cc3ccccc3)cc2)cc1 (stereo not given in full),0.067
CCN(C[C@H]1[C@H](c2ccccc2)[C@H](CO)N1C(C)=O)C(=O)NC1CCCC1,0.176
CN1CCCCN2[C@H](C1)[C@@H](c1ccc(C#Cc3ccccc3F)cc1)[C@@H]2CO,-3.44*
SMILES,IDE exosite FP
COCC(=O)N1CCCCN2[C@H](CO)[C@H](c3ccc(C#Cc4ccccc4)cc3)[C@@H]2C1,-8.38*
COc1ccccc1NC(=O)N1CCCCN2[C@H](CO)[C@H](c3ccc(-c4cccc(C)c4)cc3)[C@@H]2C1,-0.0625
CO[C@H]1CN(C)C(=O)c2cccc(C#N)c2OCC[C@H]2CC[C@@H](OC)[C@@H](CN(C)C(=O)[C@@H]1C)O2,-0.972
CC(C)C#Cc1ccc([C@H]2[C@H]3CN(C(=O)Cc4ccccc4)CC(=O)N3[C@H]2CO)cc1,-1.11
COc1ccccc1-c1ccccc1[C@@H]1[C@@H](CO)N(C(=O)C2CCC2)[C@H]1C#N,2.69
CCC(=O)N1CCCCN2[C@H](CO)[C@H](c3ccc(C#Cc4ccccc4)cc3)[C@H]2C1,-4.71*
CCCNC(=O)N1C[C@H](C)[C@@H](OC)CN(C)C(=O)c2ccc(NC(=O)CC)cc2OC[C@H]1C,0.114
O=C(Nc1cccc(Cl)c1)N1[C@@H]2CNC[C@H]1C2c1ccc(/C=C/c2ccccc2)cc1 (stereo not given in full),-0.287
COc1ccc(C#Cc2ccc([C@@H]3[C@@H](CO)N4CCCCN(C)C[C@@H]34)cc2)cc1,0.0789
O=C(C[C@@H]1C=C[C@H](NS(=O)(=O)c2ccc(F)cc2)[C@@H](CO)O1)N1CCc2ccccc2C1,0.653
COc1ccccc1C#Cc1ccc([C@H]2[C@@H](CO)N3CCCCN(C(=O)C4CCC4)C[C@H]23)cc1,-10.3*
O=C(CC1CC1)N1CC(=O)N2[C@H](CO)[C@H](c3ccc(C#Cc4ccccc4)cc3)[C@H]2C1,-15.8*
CC=Cc1ccc2n(c1=O)C[C@H]1[C@H](CO)[C@@H](C(=O)NCCCN(C)C)N(Cc3cocn3)[C@@H]21 (mixture of isomers),0.337
COc1ccc(C#Cc2ccc([C@@H]3[C@H]4CN(C(=O)Nc5ccccc5F)CCCCN4[C@H]3CO)cc2)cc1,0.863
COc1cccc(-c2ccc(C3[C@H]4CNC[C@@H]3N4C(=O)Nc3ccccc3OC)cc2)c1 (stereo not given in full),-3.87*
OC[C@@H]1[C@H](c2ccc(-c3cccc(F)c3)cc2)[C@H]2CN(Cc3cncnc3)CCCCN12,-0.54
N#C[C@@H]1[C@@H](c2ccccc2)[C@@H](CO)N1S(=O)(=O)c1cccc(F)c1,0.48
COc1cccc(S(=O)(=O)N2CCCCN3[C@H](C2)[C@H](c2ccc(-c4cccnc4)cc2)[C@@H]3CO)c1,1.72
COc1ccc(-c2ccccc2[C@H]2[C@@H](C#N)N(C(=O)C3CC3)[C@@H]2CO)cc1,-0.77
COc1cccc(S(=O)(=O)N2CCCCN3[C@@H](CO)[C@@H](c4ccc(-c5ccccc5)cc4)[C@@H]3C2)c1,5.49
O=C(CN1CCOCC1)N1CC(=O)N2[C@H](CO)[C@@H](c3ccc(-c4ccccc4)cc3)[C@H]2C1,3.14
O=C(Nc1ccc(C(F)(F)F)cc1)N1[C@@H]2CNC[C@H]1C2c1ccc(-c2ccccc2F)cc1 (stereo not given in full),0.598
O=C(Nc1ccccc1F)N1CCCCN2[C@H](CO)[C@H](c3ccc(C#Cc4cccnc4)cc3)[C@@H]2C1,-6.83*
OC[C@@H]1[C@@H](c2ccc(-c3cccnc3)cc2)[C@H]2CN(CC3CC3)CCCCN12,-1.19
C/C=C/c1ccc([C@@H]2[C@H]3CN(C(=O)Nc4ccc(OC)cc4)CC(=O)N3[C@H]2CO)cc1,0.61
SMILES,IDE exosite FP
Cc1cccc(-c2ccc(C3[C@@H]4CN(C(=O)Nc5ccccc5)C[C@H]3N4)cc2)c1 (stereo not given in full),-4.3*
CC(C)CC#Cc1ccc([C@@H]2[C@H]3CN(C(=O)c4ccc5c(c4)OCO5)CCCCN3[C@H]2CO)cc1,3.46
C/C=C/c1ccc2c(c1)[C@H]1[C@H](CCN1Cc1ccc(F)cc1)[C@H](CO)N2,0.882
COc1cccc(-c2ccc([C@H]3[C@H](CO)N4C(=O)CN(C(=O)C5CCOCC5)C[C@@H]34)cc2)c1,-1.85
O=C(c1ccccc1F)N1CC(=O)N2[C@H](CO)[C@@H](c3ccc(C#Cc4ccccc4)cc3)[C@H]2C1,1.08
COc1ccc(C#Cc2ccc([C@H]3[C@@H](CO)N4CCCCN(C(=O)Nc5ccc(F)cc5)C[C@@H]34)cc2)cc1,1.93
